Experimental findings from the supplement of paper PMC6522484 are described below.

± gives the standard deviation of the averaged measurements.

For assay [1], the system named is DLD1. Kind of assay: cell viability (CellTiter-Glo) relative to plate median (fraction of plate median); higher = more viable cells. To be noted: 5 µM; treatment time 24 h; reporter: 7TFP. In outline: (§1)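 Library compounds were added at a final concentration of 5 µM for 24 h to colorectal cancer cells stably transduced with a lentiviral TCF/Wnt firefly luciferase reporter. Reported values are firefly luciferase or CellTiterGlo luminescence, normalised per well to the plate median. Each value averages two independent replicates.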
In general terms: Cellular ATP, detected with luciferase, serves as a proxy for viable cell number.

For assay [2], the system named is HCT116. The assay is described as above. As to conditions: 5 µM; treatment time 24 h; reporter: TCF4/Wnt. In outline:
as §1

For assay [3], the system named is SW480. The assay is described as above. To be noted: 5 µM; treatment time 24 h; reporter: 7TFP. The method in brief: as §1
In assay [4] the test system is DLD1. In words: TCF/Wnt firefly luciferase reporter signal relative to plate median (fraction of plate median); higher = higher Wnt reporter signal. As to conditions: 5 µM; treatment time 24 h; reporter: 7TFP. The method in brief:
as §1
A general note: Reporter assays use an easily measured gene product as a stand-in for the process of interest.

The subject of assay [5] is SW480. Described as above. As to conditions: 5 µM; treatment time 24 h; reporter: 7TFP. The method in brief:
as §1

In assay [6] the test system is DLD1. In words: cell viability (CellTiter-Glo) relative to plate median (fraction of plate median); higher = more viable cells. To be noted: 10 µM, treatment time 24 h. In outline: (§2)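 Reporter and viability luminescence were measured in colorectal cancer cells stably carrying lentiviral TCF/Wnt firefly luciferase reporters. The cells were exposed to kinase inhibitor library compounds at a final 10 µM for 24 h, starting 24 h after seeding in 384-well plates. Each well was normalised to the plate median (webcellHTS2, additive, no log transformation), and two independent replicates were averaged.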

The test system of assay [7] is HCT116. The assay is described as above. As to conditions: 10 µM; treatment time 24 h; reporter: TCF4/Wnt. The method in brief: as §2
In assay [8] the test system is SW480. The assay is described as above. As to conditions: 10 µM; treatment time 24 h; reporter: 7TFP. In outline:
as §2

The subject of assay [9] is DLD1. Kind of assay: TCF/Wnt firefly luciferase reporter signal relative to plate median (fraction of plate median); higher = higher Wnt reporter signal. As to conditions: 10 µM, treatment time 24 h. The method in brief: as §2
For assay [10], the system named is HCT116. The description is as above. To be noted: 10 µM; treatment time 24 h; reporter: TCF4/Wnt. In outline: as §2
The subject of assay [11] is SW480. Described as above. To be noted: 10 µM; treatment time 24 h; reporter: 7TFP. The method in brief:
as §2

In the case of `C/C=C/[C@H]1O[C@@](O)([C@@H](C)[C@H](O)[C@H](C)[C@H]2OC(=O)/C(OC)=C/C(C)=C/[C@@H](C)[C@@H](O)[C@@H](C)[C@@H](O)[C@H](C)C/C(C)=C/C=C/[C@@H]2OC)C[C@@H](O[C@H]2C[C@@H](O)[C@H](OC(N)=O)[C@@H](C)O2)[C@@H]1C` [Concanamycin B], the cell viability in the assay on DLD1 [1] was 0.935 ± 0.0085; in the assay on HCT116 [2] it was 0.941 ± 0.011; in the assay with SW480 [3], 1.05 ± 0.014. Further, the figures for the “TCF/Wnt firefly luciferase reporter signal” value in the assay on DLD1 [4] and in the assay with SW480 [5] were 0.9065 ± 0.0064 and 1.05 ± 0.042, respectively.
For the compound `O[C@@H]1C[C@H]2CCC[C@@H](C1)N2Cc1ccccc1`, the figures for the cell viability in the assay on DLD1 [1], in the assay with HCT116 [2] and in the assay on SW480 [3] were 0.9315 ± 0.0035, 0.996 ± 0.048 and 0.949 ± 0.037, respectively. Besides, the results for the “TCF/Wnt firefly luciferase reporter signal” value with DLD1 [4] and with SW480 [5] were 1.1 ± 0.042 and 0.893 ± 0.013, respectively.
`Cc1ccccc1-n1c(Cn2cnc3c(N)ncnc32)nc2cccc(C)c2c1=O`: the cell viability in the assay with DLD1 [6] (reporter: 7TFP) was 1.05 ± 0.05; with DLD1 [6] (reporter: TCF4/Wnt), 0.964 ± 0.029; with HCT116 [7], 1.19 ± 0.064; in the assay with SW480 [8], 0.947 ± 0.027. Moreover, the “TCF/Wnt firefly luciferase reporter signal” value in the assay with DLD1 [9] (reporter: 7TFP) was determined as 1.02 ± 0.021; in the assay with DLD1 [9] (reporter: TCF4/Wnt), 0.941 ± 0.027; in the assay on HCT116 [10], 1.18 ± 0.057; in the assay on SW480 [11], 0.9485 ± 0.005.
On to `NC(=O)c1ccc(N)nc1`, for which the cell viability is 1.1 ± 0.13 in the assay on DLD1 [1], 1.1 in the assay on HCT116 [2] and 1.01 ± 0.16 in the assay on SW480 [3]. In addition, the “TCF/Wnt firefly luciferase reporter signal” value with DLD1 [4] came out at 1.01 ± 0.067; in the assay on SW480 [5], 0.91 ± 0.037.
Taken in the same sequence, the figures for `C[C@@H]1O[C@@H](O[C@H]2CC[C@]3(C=O)[C@H]4CC[C@]5(C)[C@@H](C6=CC(=O)OC6)CC[C@]5(O)[C@@H]4CC[C@]3(O)C2)[C@H](O)[C@H](O)[C@H]1O` were 0.885 ± 0.13, 0.4 ± 0.12, 0.913 ± 0.025, 0.178 ± 0.15 and 0.263 ± 0.043.
On the same counts, the results for `NC(=O)c1cc([N+](=O)[O-])cc([N+](=O)[O-])c1` are 1.01 ± 0.015, 1.01 ± 0.093, 0.98 ± 0.016, 1.06 ± 0.05 and 0.923 ± 0.14.
With `c1ccc2c(c1)[nH]c1cnccc12`, the cell viability came out at 0.956 ± 0.041 in the assay on DLD1 [1], 1.01 ± 0.021 in the assay with HCT116 [2] and 0.9715 ± 0.005 in the assay on SW480 [3]. Besides, the “TCF/Wnt firefly luciferase reporter signal” value was 0.892 ± 0.19 with DLD1 [4] and 0.879 ± 0.065 in the assay on SW480 [5].
In the case of `CCC(N)C(O)c1ccc(O)c(O)c1` (stereo unspecified), the cell viability in the assay with DLD1 [1] was 1.02 ± 0.055; in the assay with HCT116 [2] it was 1.1 ± 0.05; in the assay with SW480 [3], 1.07 ± 0.057. In addition, the “TCF/Wnt firefly luciferase reporter signal” value in the assay with DLD1 [4] amounted to 1.03 ± 0.22; with SW480 [5], 1.08 ± 0.071.
As to `COC(=O)C1=CCCN(C)C1`, the cell viability is 0.991 ± 0.13 in the assay with DLD1 [1], 1.07 ± 0.042 in the assay on HCT116 [2] and 1.1 ± 0.099 with SW480 [3]. In addition, the “TCF/Wnt firefly luciferase reporter signal” value with DLD1 [4] worked out at 1.07 ± 0.11; with SW480 [5] it was 1.05 ± 0.064.
On the same counts, the results for `C[C@H]1O[C@@H](O[C@H]2[C@@H](O)C[C@H](O[C@H]3[C@@H](O)C[C@H](O[C@H]4CC[C@@]5(C)[C@H](CC[C@@H]6[C@@H]5CC[C@]5(C)[C@@H](C7=CC(=O)OC7)[C@@H](O)C[C@]65O)C4)O[C@@H]3C)O[C@@H]2C)C[C@H](O)[C@@H]1O` are 0.632 ± 0.13, 0.649 ± 0.21, 0.765 ± 0.11, 0.611 ± 0.61 and 0.685 ± 0.25.
Turning to `CN[C@@H]1C[C@H]2O[C@@](C)([C@@H]1OC)n1c3ccccc3c3c4c(c5c6ccccc6n2c5c31)C(=O)NC4` [Staurosporine], the cell viability in the assay on DLD1 [6] (reporter: 7TFP) stood at 0.617 ± 0.047; with DLD1 [6] (reporter: TCF4/Wnt), 0.701 ± 0.067; in the assay with HCT116 [7] it was 0.23 ± 0.13; with SW480 [8], 0.68 ± 0.25; with DLD1 [1], 0.837 ± 0.027; in the assay with HCT116 [2], 0.712 ± 0.0099. Further, in the assay with SW480 [3], the cell viability was found to be 1.14 ± 0.035. Moreover, the “TCF/Wnt firefly luciferase reporter signal” value in the assay on DLD1 [4] stood at 0.583 ± 0.023; in the assay with SW480 [5], 0.965 ± 0.045; with DLD1 [9] (reporter: 7TFP), 0.204 ± 0.069; in the assay on DLD1 [9] (reporter: TCF4/Wnt), 0.2 ± 0.04; in the assay with HCT116 [10] it was 0.103 ± 0.0065; in the assay on SW480 [11], 0.346 ± 0.19.
